Records with an inconclusive call do not appear. Unmarked numbers belong to inactive results. Activity calls are given as the source filed them. Calls follow the shape of the dose curve; as a rule, active = well fitted cell-killing curve with a large enough effect; inconclusive = small, poorly fitted or top-dose-only effect, or effect the other way; inactive = flat fitted curve, though single readings scatter.

What all share (assay): Primary qHTS to identify gynecologic anti-cancer compounds using libraries of approved drugs and bioactive compounds (AID 1345084); also: nearly all actives have a fitted effect of over 55% in size
What all share (settings): Gynecologic cancer cell panel viability, ATPlite luminescence, 48 h; series mostly up to 57.5 µM
In general terms: Quantitative high-throughput screening tests each substance at several concentrations.

One experiment has as its system SKOV3. A digest of the protocol:
(§1)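 Luminescence from the ATPlite ATP-monitoring reagent indicates viable cell number; lower signal means cytotoxicity. Cells received compound 16 h after seeding and were exposed for 48 h across five concentrations.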

The next experiment has as its system Tov-21-G. A digest of the protocol:
as §1

Another experiment relates to Tov112D. In short, it runs like this:
as §1
% is scaled to controls: 0 for no effect and ±100 for the full control effect; potency is read from the fitted curve at half-maximal effect.

As to `CCC(C)C(=O)OC12C(OC(C)=O)C(C)C3(O)C(C=C(CO)CC4(O)C(=O)C(C)=CC43)C1C2(C)C` (centres undefined), the Potency result in the experiment on SKOV3, with Tov-21-G and in the experiment on Tov112D was “inactive” throughout.

As for `CCC[C@H](N[C@H]1CCc2cc(F)cc(F)c2C1)C(=O)Nc1cn(C(C)(C)CNCC(C)(C)C)cn1`, the Potency entry in the experiment on SKOV3, in the experiment with Tov-21-G and in the experiment with Tov112D was “inactive” throughout.

As for `O=c1[nH]cnc2c([C@@H]3N[C@H](CO)[C@@H](O)[C@H]3O)c[nH]c12`, the Potency entry in the experiment with SKOV3, in the experiment with Tov-21-G and in the experiment on Tov112D was “inactive” throughout.

Regarding `O=c1[nH]c2cccc(N3CCN(Cc4ccc(-c5ccccc5)cc4)CC3)c2o1`, the Potency entry in the experiment with SKOV3, in the experiment on Tov-21-G and with Tov112D was “inactive” each time.

Take `COc1c(C)cc(NC(=O)c2nn(Cc3ccc(F)cc3)c3c2CN(C(=O)c2ccc[nH]2)C[C@]3(C)C(N)=O)cc1C`: the activity change, negative = cytotoxicity in the experiment with SKOV3 is -24.2% [at 11.6 µM]; in the experiment with Tov-21-G, 11.9% [at 11.6 µM]; with Tov112D, 9.54% [at 11.6 µM].

Take `C=C1C(OC2OC(CO)C(O)C(O)C2O)CC2C(C)(C)C(O)CCC2(C)C1CC/C(C)=C\COC(=O)CC(=O)O` (centres undefined): the Potency result in the experiment with SKOV3, with Tov-21-G and in the experiment with Tov112D was “inactive” in each case.

Consider `C=C1CCC2[C@](C)(CCC[C@@]2(C)C=O)[C@H]1CC/C(C)=C/CO` (some centres undefined), for which the Potency entry with SKOV3, in the experiment with Tov-21-G and in the experiment on Tov112D was “inactive” each time.

On to `Nc1nc2c(c(N3CC[C@@H](N)C3)n1)CCCc1ccccc1-2`, for which the Potency in the experiment on SKOV3 was 28.2 µM (active). Further, the Potency entry in the experiment on Tov-21-G and in the experiment on Tov112D was “inactive” throughout.

In the case of `O=C1COC2(CCN(S(=O)(=O)c3ccc(-c4ccc5cccnc5c4)cc3)CC2)CN1C1CC1`, the Potency result with SKOV3, in the experiment with Tov-21-G and in the experiment on Tov112D was “inactive” in each case.

Turning to `CC(=O)O[C@@H]1[C@@H](O)[C@H](O[C@@H]2[C@@H](O)[C@@H](O)[C@H](O[C@H]3[C@H](O[C@H]4[C@H](O[C@H]5CC[C@@]6(C)C(CC[C@]7(C)C6CC=C6[C@@H]8CC(C)(C)CC[C@]8(C(=O)O)CC[C@]67C)[C@]5(C)CO)O[C@H](CO)[C@@H](O)[C@@H]4O)OC[C@@H](O)[C@@H]3O)O[C@H]2C)OC[C@H]1O` (some centres undefined), the figures for the activity change, negative = cytotoxicity in the experiment with SKOV3, with Tov-21-G and in the experiment with Tov112D were 10.7% [at 11.6 µM], -11% [at 11.6 µM] and -6.37% [at 11.6 µM], respectively.

Turning to `O=S(=O)(N[C@H]1CCCC[C@@H]1N1CCOCC1)c1ccc(Cl)cc1`, the Potency result with SKOV3, in the experiment with Tov-21-G and in the experiment on Tov112D was “inactive” throughout.

For the compound `C=C1C(=O)OC2C1CCC1(C)C(O)CCC(=C)C21` (centres undefined), the Potency result with SKOV3, with Tov-21-G and in the experiment on Tov112D was “inactive” in each case.

On to `CCC(CC)C(=O)OC12C(OC(=O)C(C)C)C(C)C3(O)C(C=C(CO)CC4(O)C(=O)C(C)=CC43)C1C2(C)C` (centres undefined), for which the Potency result in the experiment on SKOV3, in the experiment with Tov-21-G and with Tov112D was “inactive” throughout.

For `O=C(Nc1ccccc1Br)NC1CCN(c2ccc(C(F)(F)F)cn2)C1` (centres undefined), the Potency entry in the experiment with SKOV3, with Tov-21-G and with Tov112D was “inactive” throughout.

With `C[C@@H]1CCCN1CCc1cc2cc(-c3ccc(C#N)cc3)ccc2o1`, the Potency result in the experiment on SKOV3, in the experiment on Tov-21-G and in the experiment with Tov112D was “inactive” each time.

Take `O=C(NCc1cccs1)c1cc2nc(-c3ccco3)cc(C(F)(F)Cl)n2n1`: the Potency entry in the experiment with SKOV3, in the experiment with Tov-21-G and in the experiment on Tov112D was “inactive” throughout.

As for `O=C(Nc1cnc(Cl)nc1)c1ccc(F)c(F)c1`, the Potency entry with SKOV3, in the experiment with Tov-21-G and in the experiment on Tov112D was “inactive” throughout.

For `CC1(C)CCCC2(C)C1C(=O)C=C(C(=O)O)C2(O)C(=O)O` (centres undefined), the Potency result with SKOV3, in the experiment with Tov-21-G and in the experiment with Tov112D was “inactive” throughout.

Turning to `CCN(CCNC(=O)Nc1ccccc1Br)c1cccc(C)c1`, the Potency result in the experiment with SKOV3, with Tov-21-G and in the experiment on Tov112D was “inactive” each time.

As to `CCOC(=O)C1=Cc2ccc(C(F)(F)C(F)(F)F)cc2N=C(N)C1`, the Potency result in the experiment with SKOV3, in the experiment on Tov-21-G and in the experiment with Tov112D was “inactive” throughout.

As for `CC(=O)OC/C(=C/C(=O)O)CC[C@@H]1C(C=O)=CC[C@@H]2C(C)(C)CCC[C@@]12C`, the Potency entry in the experiment on SKOV3, with Tov-21-G and with Tov112D was “inactive” throughout.

As to `CN(C)CC#CCCC(=O)C(O)(c1ccccc1)C1CCC1` (centres undefined), the Potency entry in the experiment on SKOV3, with Tov-21-G and with Tov112D was “inactive” throughout.

For the compound `Nc1nc2c(ncn2C2OC3COP(=O)(O)OC3C2O)c(=O)[nH]1` (centres undefined), the Potency result in the experiment with SKOV3, in the experiment on Tov-21-G and in the experiment on Tov112D was “inactive” each time.

For `C=C1/C(=C/C=C2\CCC[C@]3(C)[C@@H]([C@H](C)/C=C/[C@H](O)C4CC4)CC[C@@H]23)C[C@@H](O)C[C@@H]1O`, the Potency entry with SKOV3, with Tov-21-G and with Tov112D was “inactive” in each case.

With `NC(=O)c1cccc2[nH]c(-c3ccc(C4CCCN4)cc3F)nc12` (centres undefined), the Potency is 14.1 µM (active) in the experiment on SKOV3, 12.6 µM (active) in the experiment on Tov-21-G and 15.8 µM (active) with Tov112D.

On to `NC(=O)C1=CC2C3C=CC2C(OC3=O)O1` (centres undefined), for which the Potency entry with SKOV3, with Tov-21-G and in the experiment on Tov112D was “inactive” in each case.

For `CC(C)(C)OC(=O)c1ncn2c1C(C)(C)Nc1ccccc1-2`, the Potency result in the experiment with SKOV3, with Tov-21-G and in the experiment with Tov112D was “inactive” throughout.

Take `O=C(NCCN1CCN(c2cccc3c2OCCO3)CC1)c1ccc(F)cc1`: the Potency entry in the experiment on SKOV3, in the experiment with Tov-21-G and with Tov112D was “inactive” each time.

Values taken from PubChem BioAssay (NCATS).
